Counter-ions that a name gives are not always drawn. ± gives the standard deviation or the standard deviation of the averaged measurements.
Experiments:
Conditions in all cases: 25 µM; exposure: 24-48 hpf
[1] = system: Danio rerio Tg(wt1b:EGFP) embryo, pronephros; assay: glomerular separation, fold change vs DMSO control; higher = glomeruli further apart (abnormal)
How it was run: (§1)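 Dechorionated Tg(wt1b:EGFP) zebrafish embryos were incubated at 28.5°C from 24 to 48 hpf with 25 μM compound in HEPES-buffered E3 containing 0.5% DMSO and 0.003% PTU. Distances and angles between 16 manually set points on maximum projections of dorsal pronephros images were measured in Fiji, with values over 2 SD from the feature mean excluded. Each feature is a fold change relative to the mean of same-day DMSO-treated embryos.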

[2] = system: Danio rerio Tg(wt1b:EGFP) embryo, pronephros; assay: glomerular width (mean of left and right), fold change vs DMSO control; higher = wider glomerulus
How it was run: as §1

[3] = system: Danio rerio Tg(wt1b:EGFP) embryo, pronephros; assay: fraction of imaged embryos annotated as normal kidney; higher = less nephrotoxic; extreme values may be limits of the assay
How it was run: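 The value given is the share of embryos in each treatment scored as having a normal kidney. To obtain it, dechorionated Tg(wt1b:EGFP) zebrafish embryos were treated from 24 to 48 hpf at 28.5°C with 25 μM compound in 0.5% DMSO, in 5 mM HEPES-buffered E3 with 0.003% PTU. Pronephroi were imaged by widefield fluorescence (470 nm, 10 z-slices), and every embryo was annotated by hand from maximum projections.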

[4] = system: Danio rerio Tg(wt1b:EGFP) embryo, pronephros; assay: pronephric angle neck segment to proximal convoluted tubule (mean of left and right), fold change vs DMSO control; higher = larger pronephric angle
How it was run: as §1

Compound | glomerular separation [1] | glomerular width [2] | fraction of imaged embryos annotated as normal kidney [3] | pronephric angle neck segment [4]
Cc1cc(C(C)(C)C)cc(C)c1CC1=NCCN1 [Xylometazoline hydrochloride] | 1.11 ± 0.42 | 0.948 ± 0.05 | 1 | 1 ± 0.012
CC(=O)Oc1ccc(C(c2ccc(OC(C)=O)cc2)c2ccccn2)cc1 [Bisacodyl] | 0.927 ± 0.28 | 0.957 ± 0.038 | 0.917 | 1.01 ± 0.016
O=C(Nc1ccc([N+](=O)[O-])cc1Cl)c1cc(Cl)ccc1O [Niclosamide] | 1.53 ± 0.67 | 0.907 ± 0.04 | 0.455 | 1.26 ± 0.093
CCCOc1ccccc1-c1nc2[nH]nnc2c(=O)[nH]1 [Zaprinast] | 1.56 ± 0.95 | 0.99 ± 0.074 | 0.727 | 1.08 ± 0.12
COC(=O)Nc1nc2cc(C(=O)c3ccc(F)cc3)ccc2[nH]1 [Flubendazol] | 1.81 ± 0.69 | 0.934 ± 0.034 | 0.833 | 1.11 ± 0.15
CNc1ncnc2c1ncn2[C@@H]1O[C@H](CO)[C@@H](O)[C@H]1O [N6-methyladenosine] | 0.849 ± 0.21 | 1.05 ± 0.029 | 1 | 1.01 ± 0.065
CCn1cc(C(=O)O)c(=O)c2cc(F)c(N3CCN(C)CC3)cc21 [Pefloxacine] | 0.997 ± 0.31 | 1.01 ± 0.021 | 1 | 1.01 ± 0.018
C=C1C(=O)O[C@H]2[C@H]1CC/C(C)=C/CC[C@@]1(C)O[C@@H]21 [Parthenolide] | 2.81 ± 1.2 | 0.8373 ± 0.0079 | 0.364 | 1.4 ± 0.038
Cc1cc(-c2ccccc2)nnc1NCCN1CCOCC1 [Minaprine dihydrochloride] | 1.13 ± 0.95 | 1.03 ± 0.03 | 0.75 | 0.9963 ± 0.0098
CN(C)[C@@H]1C(O)=C(C(=O)NCNCCCC[C@H](N)C(=O)O)C(=O)[C@@]2(O)C(O)=C3C(=O)c4c(O)cccc4[C@@](C)(O)[C@H]3C[C@@H]12 [Lymecycline] | 1.2 ± 0.48 | 0.916 ± 0.014 | 1 | 0.97 ± 0.023
CN1CCN2c3ccccc3Cc3ccccc3C2C1 (stereo unspecified) [Mianserine hydrochloride] | 1.3 ± 0.59 | 0.983 ± 0.035 | 0.833 | 0.9786 ± 0.0076
C[C@H]1C[C@@H]2[C@H]([C@@H](O)C[C@@]3(C)[C@H]2CC[C@]3(O)C(=O)CO)[C@@]2(C)C=CC(=O)C=C12 [Methylprednisolone, 6-alpha] | 1.11 ± 0.4 | 1.21 ± 0.11 | 0.833 | 1.06 ± 0.088
CN(C)CCc1c[nH]c2ccc(Cn3cncn3)cc12 [Rizatriptan benzoate] | 0.941 ± 0.29 | 1.01 ± 0.025 | 0.5 | 1.02 ± 0.07
O=C(CCCCC(=O)Nc1c(I)cc(I)c(C(=O)O)c1I)Nc1c(I)cc(I)c(C(=O)O)c1I [Iodipamide] | 0.857 ± 0.54 | 1.05 ± 0.076 | 0.75 | 1.0067 ± 0.00076
CN1C(C)(C)CCCC1(C)C [Pempidine tartrate] | 0.75 ± 0.25 | 1 ± 0.032 | 0.833 | 1.02 ± 0.068
OCCN1CCN(CCCN2c3ccccc3Sc3ccc(C(F)(F)F)cc32)CC1 [Fluphenazine dihydrochloride] | 1.03 ± 0.53 | 1.07 ± 0.02 | 0.833 | 0.932 ± 0.013
CC(=O)Oc1ccccc1C(=O)O [Acetylsalicylic acid] | 1.2 ± 0.37 | 0.951 ± 0.019 | 0.917 | 1.01 ± 0.018
CCCc1nc(C)c2c(=O)nc(-c3cc(S(=O)(=O)N4CCN(CC)CC4)ccc3OCC)[nH]n12 [Vardenafil] | 1.24 ± 0.46 | 1.02 ± 0.021 | 0.667 | 0.981 ± 0.041
CCN(CC)CCc1nc(-c2ccccc2)no1 [Oxalamine citrate salt] | 0.929 ± 0.43 | 0.933 ± 0.016 | 0.917 | 0.893 ± 0.035
O=c1[nH]cc(F)c(=O)[nH]1 [5-fluorouracil] | 0.802 ± 0.22 | 1.02 ± 0.042 | 0.75 | 1.024 ± 0.0061
CCCCOc1cc(C(=O)OCCN(CC)CC)ccc1N [Benoxinate hydrochloride] | 0.798 ± 0.38 | 1.07 ± 0.018 | 0.833 | 0.9693 ± 0.0068
O=C1[C@H]2CCCC[C@H]2C(=O)N1CCCCN1CCN(c2nsc3ccccc23)CC1 [Perospirone] | 1.25 ± 0.36 | 0.9761 ± 0.0054 | 1 | 1.05 ± 0.017
C[C@]12CCC(=O)C=C1C=C[C@@H]1[C@@H]2CC[C@@]2(C)[C@H]1CC[C@@]21CCC(=O)O1 [Canrenone] | 1.24 ± 0.51 | 0.798 ± 0.02 | 0.818 | 1.07 ± 0.031
CN(C)C(=O)C(CCN1CCC(O)(c2ccc(Cl)cc2)CC1)(c1ccccc1)c1ccccc1 [Loperamide hydrochloride] | 1.07 ± 0.32 | 1.04 ± 0.12 | 0.667 | 1.03 ± 0.065
CC[N+](C)(CC)CCOC(=O)C1c2ccccc2Oc2ccccc21 [Methantheline bromide] | 0.979 ± 0.45 | 0.996 ± 0.029 | 0.917 | 1.045 ± 0.0066
O=P(O)(O)C(O)(Cc1cccnc1)P(=O)(O)O [Risedronic acid monohydrate] | 0.755 ± 0.35 | 1.04 ± 0.032 | 0.833 | 0.975 ± 0.027
CC(C)(C)NC[C@H](O)COc1nsnc1N1CCOCC1 [Timolol maleate salt] | 0.812 ± 0.37 | 0.9995 ± 0.0057 | 0.833 | 0.9989 ± 0.0023

Compound | glomerular separation [1] | glomerular width [2] | fraction of imaged embryos annotated as normal kidney [3] | pronephric angle neck segment [4]
O=c1cc(-c2ccc(O)c(O)c2)oc2cc(O)cc(O)c12 [Luteolin] | 0.869 ± 0.36 | 0.9662 ± 0.004 | 0.917 | 0.999 ± 0.006
NC[C@H]1O[C@H](O[C@H]2[C@H](O[C@@H]3O[C@H](CO)[C@@H](O)[C@H]3O)[C@@H](O)[C@H](N)C[C@@H]2N)[C@H](N)[C@@H](O)[C@@H]1O [Ribostamycin sulfate salt] | 0.722 ± 0.22 | 1.08 ± 0.019 | 0.833 | 1.06 ± 0.061
CN1CCN(CCCN2c3ccccc3Sc3ccc(C(F)(F)F)cc32)CC1 [Trifluoperazine dihydrochloride] | 1.22 ± 0.54 | 0.953 ± 0.015 | 0.833 | 0.9555 ± 0.0078
CCCNCC(O)COc1ccccc1C(=O)CCc1ccccc1 (stereo unspecified) [Propafenone hydrochloride] | 1.06 ± 0.39 | 1.05 ± 0.0038 | 0.818 | 1.13 ± 0.035
CC(=O)Nc1ccc(CC(=O)O)cc1 [Actarit] | 1.05 ± 0.28 | 1.116 ± 0.0018 | 0.667 | 0.998 ± 0.049
Clc1ccc(CSC(Cn2ccnc2)c2ccc(Cl)cc2Cl)cc1 (stereo unspecified) [Sulconazole nitrate] | 2.88 ± 1.5 | 0.798 ± 0.035 | 0.25 | 1.38 ± 0.15
CC(C)OC(=O)CCC/C=C\C[C@@H]1[C@@H](CC[C@@H](O)CCc2ccccc2)[C@H](O)C[C@@H]1O [Latanoprost] | 1.02 ± 0.44 | 1.05 ± 0.014 | 0.833 | 1.02 ± 0.013
CC[C@H]1OC(=O)[C@H](C)[C@@H](O[C@H]2C[C@@](C)(OC)[C@@H](O)[C@H](C)O2)[C@H](C)[C@@H](O[C@@H]2O[C@H](C)C[C@H](N(C)C)[C@H]2O)[C@](C)(OC)C[C@@H](C)C(=O)[C@H](C)[C@@H](O)[C@]1(C)O [Clarithromycin] | 0.802 ± 0.28 | 0.909 ± 0.043 | 1 | 1.06 ± 0.039
COC(=O)Nc1nc2cc([S+]([O-])c3ccccc3)ccc2[nH]1 (stereo unspecified) [Oxfendazol] | 1.06 ± 0.33 | 1.05 ± 0.043 | 0.833 | 1.036 ± 0.006
CCC1=C(C)CN(C(=O)NCCc2ccc(S(=O)(=O)NC(=O)N[C@H]3CC[C@H](C)CC3)cc2)C1=O [Glimepiride] | 0.872 ± 0.29 | 1.02 ± 0.06 | 0.917 | 1 ± 0.03
NC(=O)N1c2ccccc2CC(=O)c2ccccc21 [Oxcarbazepine] | 0.94 ± 0.28 | 1 ± 0.035 | 0.833 | 0.9454 ± 0.0088
CC(C)/N=c1\cc2n(-c3ccc(Cl)cc3)c3ccccc3nc-2cc1Nc1ccc(Cl)cc1 [Clofazimine] | 1.02 ± 0.29 | 1.06 ± 0.056 | 0.75 | 0.961 ± 0.0097
CC(=O)OCC(=O)[C@@]1(O)CC[C@H]2[C@@H]3CCC4=CC(=O)C=C[C@]4(C)[C@@]3(F)[C@@H](O)C[C@@]21C [Isoflupredone acetate] | 1.22 ± 0.63 | 1.21 ± 0.017 | 0.583 | 1.014 ± 0.0048
CN(C)CC/C=C1\c2ccccc2CSc2ccccc21 [Dosulepin hydrochloride] | 1.15 ± 0.25 | 0.981 ± 0.048 | 0.833 | 0.995 ± 0.03
CN(C)C/C=C(/c1ccc(Br)cc1)c1cccnc1 [Zimelidine dihydrochloride monohydrate] | 0.758 ± 0.25 | 0.9778 ± 0.0056 | 0.75 | 0.971 ± 0.055
OCCOCCN1CCN(C2=Nc3ccccc3Sc3ccccc32)CC1 [Quetiapine hemifumarate] | 0.872 ± 0.15 | 1.07 ± 0.066 | 0.917 | 0.98617 ± 0.00072
CCCC(=O)Nc1ncnc2c1ncn2[C@@H]1O[C@@H]2COP(=O)(O)O[C@H]2[C@H]1OC(=O)CCC [Bucladesine sodium salt] | 0.912 ± 0.4 | 0.933 ± 0.04 | 0.917 | 0.9351 ± 0.0021
COc1ccc(CC(C)NCC(O)c2ccc(O)c(NC=O)c2)cc1 (stereo unspecified) [Formoterol fumarate] | 0.928 ± 0.31 | 0.97 ± 0.051 | 0.917 | 1.05 ± 0.034
NCCC[C@H](N)CC(=O)N[C@H]1CNC(=O)[C@H]([C@H]2C[C@H](O)NC(N)=N2)NC(=O)/C(=C/NC(N)=O)NC(=O)[C@H](CO)NC(=O)[C@H](CO)NC1=O [Viomycin sulfate] | 1.23 ± 0.3 | 0.86 ± 0.0024 | 0.833 | 1.07 ± 0.088
CCOc1ccc(Cc2nccc3cc(OCC)c(OCC)cc23)cc1OCC [Ethaverine hydrochloride] | 0.975 ± 0.28 | 1.1 ± 0.081 | 0.583 | 0.989 ± 0.061
CN1CCc2cccc3c2[C@H]1Cc1ccc(O)c(O)c1-3 [R(-) Apomorphine hydrochloride hemihydrate] | 0.765 ± 0.25 | 0.954 ± 0.018 | 0.833 | 0.933 ± 0.042
Cc1ccc(-c2cc(C(F)(F)F)nn2-c2ccc(S(N)(=O)=O)cc2)cc1 [Celecoxib] | 0.968 ± 0.38 | 0.913 ± 0.059 | 0.833 | 1.06 ± 0.014
COc1ccc2c(c1)c(CC(=O)OCC(=O)O)c(C)n2C(=O)c1ccc(Cl)cc1 [Acemetacin] | 1.28 ± 0.69 | 1.04 ± 0.027 | 0.917 | 1.08 ± 0.039
COc1ccccc1OCCNCC(O)COc1cccc2[nH]c3ccccc3c12 (stereo unspecified) [Carvedilol] | 1.02 ± 0.41 | 1.048 ± 0.0037 | 0.8 | 0.958 ± 0.019
COc1cc2nc(N(C)CCCNC(=O)C3CCCO3)nc(N)c2cc1OC (stereo unspecified) [Alfuzosin hydrochloride] | 1.23 ± 0.62 | 1.01 ± 0.02 | 0.818 | 0.953 ± 0.036
O=C(O)[C@H]1/C(=C/CO)O[C@@H]2CC(=O)N21 [Clavulanate potassium salt] | 0.835 ± 0.22 | 1.04 ± 0.032 | 0.833 | 1.001 ± 0.00045
O=C1NCCN1CCN1CCC(c2cn(-c3ccc(F)cc3)c3ccc(Cl)cc23)CC1 [Sertindole] | 1.45 ± 0.59 | 1.08 ± 0.022 | 0.833 | 0.949 ± 0.071
